Source: ChEMBL document CHEMBL4513216, “Probing the Open Global Health Chemical Diversity Library for Multistage-Active Starting Points for Next-Generation Antimalarials” (ACS Infect Dis, 2020)
Screen size: about 69,000 compounds; about 8,600 (12%) showed an effect of 50% or more. Only a selection was taken, and strong results are over-represented in it overall.

Each molecule was assayed on Plasmodium berghei (assay: Screen against P. berghei liver stage (PbLuc), transformed with Luciferase, at 10uM). Conditions: tested at 10 uM.
Type: functional, HepG2

| SMILES | INHIBITION |
| --- | --- |
| Cc1cc(CN2C[C@@H](C)[C@@]3(CCN(C)C3=O)C2)oc1C | 65.9% |
| CCCc1noc(CN2CCCC2c2noc(C3CC3)n2)n1 (stereo not drawn) | 40.9% |
| N#Cc1cccc(OC23CCCN(CC2)C3)c1 (stereo not drawn) | 21.2% |
| CC(C)n1ccnc1C1CCCN(c2ccccn2)C1 (stereo not drawn) | 24.6% |
| Cc1cc(CN2CCCN(c3ccc(C#N)cc3)CC2)no1 | 29.17% |
| O=c1[nH]c2c(c(=O)n1C1CCCCC1)CCC2Nc1ccccc1 (stereo not drawn) | -22.9% |
| CN(C)[C@@H]1CN(C(=O)Cc2cccs2)[C@@H]2CCCO[C@H]12 | 24.6% |
| CCN(CC)C(=O)NC(C)c1ccc(Oc2cccnc2)c(F)c1 (stereo not drawn) | 36.3% |
| Cn1ccc(C(=O)N2CCN(c3ncccn3)CC2)cc1=O | 31.3% |
| O=c1[nH]nc(CCCN2CCOCC2)n1-c1ccc(F)cc1F | 39.4% |
| O=C(OC1CCC1)c1ncccc1OCC(F)(F)F | 8.08% |
| CCCN1CCC2(C1)c1ccccc1S(=O)(=O)N2Cc1ccccc1 (stereo not drawn) | 68.4% |
| CCOC[C@]12COC[C@H]1CN(Cc1ccc3c(c1)OCO3)C2 | 38.5% |
| CCc1nnc(Nc2cc(C)nc(C3CCN(c4ncccn4)C3)n2)s1 (stereo not drawn) | -11.4% |
| CCc1ccc(CN2CCc3ncnc(N4CCOCC4)c3CC2)o1 | 12.7% |
| CCn1nc(CNC(=O)C2CC(=O)N(C3CCCC3)C2)c2ccccc21 (stereo not drawn) | 30.1% |
| Cc1cc(C)n(-c2ccc(N3CCC4(CC3)OCCO4)nc2)n1 | -125% |
| O=C(N[C@@H]1CN(c2ncccn2)C[C@@H]2CCCO[C@@H]21)c1ccncc1 | 35.8% |
| COc1c(C2CCCN2Cc2nc(-c3ccco3)no2)c(C)nn1C (stereo not drawn) | -21.8% |
| C=c1ccoc1=C1NN=C(CNCC2CCCN2c2cccnn2)O1 (stereo not drawn) | 18.5% |
| CC(C)c1nc(CN(C)C(=O)CNS(=O)(=O)c2cccs2)cs1 | 26.6% |
| Cc1noc(C)c1C(=O)N1CCCCC1c1cc(C)n2ccnc2n1 (stereo not drawn) | 30.4% |
| Cc1nc(CN2CCCC(NCc3nc4ccccc4s3)C2)no1 (stereo not drawn) | 29.2% |

| SMILES | INHIBITION |
| --- | --- |
| O=C(c1ccco1)N1C[C@@H]2OCCN(CCN3CCCC3)[C@@H]2C1 | 23.3% |
| Nc1cncc(C(=O)N2Cc3ccccc3OC3(CCOCC3)C2)c1 | 22% |
| CN(C)c1nccc(N2CCO[C@H]3CN(Cc4nccn4C)C[C@H]32)n1 | 80.2% |
| Cc1nc2ccc(C(=O)N3CCC(COc4ccccn4)CC3)cc2[nH]1 | -6.73% |
| Cc1noc(NC(=O)CCNC(=O)c2ccc(Br)cc2)n1 | 14.1% |
| COc1cccc(C(C(=O)O)N2CCCN(c3ccnc(C)c3)CC2)c1 (stereo not drawn) | 27.6% |
| CC(C)c1nc(CN(C)Cc2ccc(F)cc2)cs1 | 20.4% |
| CN1Cc2ccccc2CC2(CCN(C(=O)[C@H]3CCCO3)CC2)C1=O | 59.3% |
| CS(=O)(=O)NCCn1ccc(-c2cccs2)n1 | 22.5% |
| COc1cccc(OC)c1-c1c[nH]c(C)n1 | 1.56% |
| COc1cc(F)ccc1-c1cnc(N)cn1 | 61.5% |
| CCOCC(=O)NCCC(O)c1ccoc1 (stereo not drawn) | 31.3% |
| Cc1[nH]ccc1C(=O)N1CCN(C)C2(CCC(=O)N(C)CC2)C1 (stereo not drawn) | -2.39% |
| CC(C)(O)CN1CCC(=O)N(Cc2ccco2)Cc2cc(F)ccc21 | -17.1% |
| CCCS(=O)(=O)N1CCC2(CCCN(c3ncc(F)cn3)C2)C1 (stereo not drawn) | 41% |
| CCS(=O)(=O)CCN(C)C(=O)NC(C)c1ccc(C)s1 (stereo not drawn) | 22.6% |
| O=C(NC1(c2cccc(F)c2)CCOCC1)c1ccccn1 | 26.8% |
| Cc1nn(C)c(Cl)c1C1CCCN1Cc1nnc(C2CC2)o1 (stereo not drawn) | -31.1% |
| Cc1nc(NCC(O)CN2CCCCCC2)c2c(C)noc2n1 (stereo not drawn) | 15.7% |
| O=C(c1cc(Cl)c2c(c1)OCCCO2)N(CC1CCOC1)C1CC1 (stereo not drawn) | 30.9% |
| Cc1cc(NC(=O)C(C)NCCn2cccn2)no1 (stereo not drawn) | 58.9% |
| Cn1cc(CN2CCc3c(cnc(-c4ccccc4)c3C(=O)O)C2)cn1 | 23.3% |
| CCC(=O)N1CCC[C@]2(C(=O)N(C)C)CN(c3ccccn3)C[C@@H]2C1 | 34.2% |

| SMILES | INHIBITION |
| --- | --- |
| COc1ccc(NC(C)c2nnnn2-c2ccccc2)cc1F (stereo not drawn) | 54.3% |
| CS(=O)(=O)CCCNCc1c(Cl)cccc1N1CCCC1 | 26.4% |
| CCN(CC(=O)N(C)C)C(=O)c1nc(C)n(-c2ccccc2Cl)n1 | -28.7% |
| CC(C)N1CCN(c2ccc3ccc(C(=O)NC4CCCC4)cn23)CC1 | -7.28% |
| COc1ncc(NCc2ccc(C#N)cc2)cc1C(N)=O | 8.12% |
| COCC1CN(C(=O)Nc2cc(Cl)cc(Cl)c2)CCO1 (stereo not drawn) | -42.9% |
| CC(CC(=O)O)CC(=O)Nc1sc2c(c1C(N)=O)CCc1ccccc1-2 (stereo not drawn) | 27.5% |
| Cc1cn2nc(N3CCCN(Cc4noc(C)n4)CC3)sc2n1 | -9.14% |
| CC(c1ccccc1Cl)N(C(=O)CSCC(N)=O)C1CC1 (stereo not drawn) | 30.4% |
| Cc1ccc(CN2CC[C@H]3CO[C@H](CN4CCCC4)[C@H]3C2)o1 | 7.7% |
| O=C(Nc1cc(CCC2CCN(CCO)CC2)ccn1)c1ccccn1 | 52.8% |
| CNC(=O)c1ccc(CN(C(=O)c2scnc2C)C2CC2)cc1 | 6.92% |
| CC(C)CC(=O)N1C[C@@H]2CCN(c3cnccn3)C[C@@H]2C1 | 3.81% |
| O=C(Cc1c(F)cccc1Cl)Nc1cccc(N2CCCC2)c1 | 43.4% |
| Cc1nc2c(c(C)c1CC(=O)Nc1ccnn1C(C)C)c(=O)[nH]n2C | -1.33% |
| CN(C)c1ccc(CN(CCCn2ccnc2)Cc2c[nH]cn2)cc1 | 80.2% |
| CC1CCN(CCCNS(=O)(=O)c2cc(F)cc(F)c2)CC1 | 51.4% |
| CCc1nn2c(=N)c(C#N)n[nH]c2c1-c1ccc(OC)cc1 | 22.9% |
| NC(=O)C1CCN(C(=O)C2SCCc3sccc32)CC1 (stereo not drawn) | 69.7% |
| O=C([C@H]1CCCO1)N1CCC2(CC1)CNCc1ccccc12 | 17.2% |
| Cc1cc(C(F)(F)F)c2c(C3CCN(S(=O)(=O)N(C)C)CC3)noc2n1 | 60.8% |
| CN(C)CCOCC1CN(C(=O)c2cccn2C)Cc2ccnn2C1 (stereo not drawn) | -7.59% |
